# Bioassay records as filed in PubChem BioAssay.
# CYP2C9 inh – blockers of cytochrome P450 2C9 activity – biochemical, luminescence, ADME assay, primary screen | 96,000 compounds, 20% hits | AID 777, 2007 | P11712 | CYP2C9 Supersomes, luciferin-H conversion | inhibition, % at 5 µM;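 active means blocking of liver enzyme CYP2C9 beyond about 50% at 5 µM, limit read from the data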
# sEH act – soluble epoxide hydrolase activators, primary screen, biochemical, human sEH; AID 717, 2007; Bifunctional epoxide hydrolase 2 (Homo sapiens), P34913; 91,000 compounds, 0.04% hits; purified human sEH enzymatic activity, activator screen; activation, % at 2 µM; in the data active means activation above about 37%
# Target sequence (P34913 whole entry, looked up): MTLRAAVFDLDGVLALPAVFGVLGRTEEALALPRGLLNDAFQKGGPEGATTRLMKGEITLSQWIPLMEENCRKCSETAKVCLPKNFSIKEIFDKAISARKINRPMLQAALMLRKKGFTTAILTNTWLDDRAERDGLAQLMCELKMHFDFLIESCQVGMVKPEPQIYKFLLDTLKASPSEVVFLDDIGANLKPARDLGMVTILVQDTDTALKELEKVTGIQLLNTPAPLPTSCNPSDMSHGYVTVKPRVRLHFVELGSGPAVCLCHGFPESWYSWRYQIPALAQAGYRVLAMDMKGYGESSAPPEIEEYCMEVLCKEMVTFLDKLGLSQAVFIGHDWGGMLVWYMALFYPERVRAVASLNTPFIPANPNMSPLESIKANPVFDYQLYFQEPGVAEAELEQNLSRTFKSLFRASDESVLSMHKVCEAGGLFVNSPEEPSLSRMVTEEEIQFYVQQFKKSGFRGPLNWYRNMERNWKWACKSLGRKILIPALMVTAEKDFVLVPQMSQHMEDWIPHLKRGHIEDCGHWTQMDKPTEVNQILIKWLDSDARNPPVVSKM
# CYP2C9 act – human CYP2C9 activators, primary screen, biochemical, luminescence; AID 1024, 2008; activation factor at 5 µM; Cytochrome P450 2C9 (Homo sapiens), P11712; 96,000 compounds, 1.4% hits; recombinant CYP2C9, luciferin-H conversion; stronger effect = higher value; factor 1 = untreated enzyme, 0 = blocked;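 active means activation factor of 2 or more for CYP2C9 at a 5 µM dose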
# sEH inh – soluble epoxide hydrolase inhibitors, primary screen, biochemical, human sEH. Bifunctional epoxide hydrolase 2 (Homo sapiens), P34913. recombinant human sEH enzymatic activity assay. inhibition, % at 2 µM. 91,000 compounds, 0.34% hits; in the data active means inhibition above about 80%
# CYP2C19 activ – human CYP2C19 activators, primary screen, biochemical, luminescence; Cytochrome P450 2C19 (Homo sapiens), P33261; activation factor at 5 µM; 96,000 tested, under 10 active; recombinant CYP2C19, luciferin-H EGE luminescence; stronger effect = higher value; 0 = fully inhibited enzyme, 1 = untreated enzyme;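 active means activation factor of at least 2 at 5 µM in the primary screen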
# CYP2C19 inh – blockers of cytochrome P450 2C19 activity – biochemical, luminescence, ADME assay, primary screen; AID 778, 2007; inhibition, % at 5 µM; CYP2C19 Supersomes, luciferin-H EGE luminescence, 30 min; P33261; 96,000 compounds, 21% hits;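 active means CYP2C19 inhibition above a set limit at 5 µM in the primary screen, cut at about 50% in these data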
# Numbers stand for hits; . = inactive; / = no result shown. An excerpt weighted towards active compounds, which were near 27% of everything screened.
SMILES,CYP2C9 inh,sEH act,CYP2C9 act,sEH inh,CYP2C19 activ,CYP2C19 inh
CCOc1ncccc1C(=O)NCc1ccc(OC)cc1,52.5,/,.,/,.,51.7
COCCCn1c(=NC(=O)c2ccncc2)c(C#N)cc2c(=O)n3cccc(C)c3nc21,80.6,/,.,/,.,70.4
N#Cc1ccccc1Sc1ccccc1C(=O)OCc1nnc(-c2ccccc2)o1,58.4,.,.,.,.,68.8
COc1nc(Oc2ccc(=O)[nH]n2)nc(N2CCOCC2)n1,.,.,.,.,.,.
COc1cccc(-n2nnc3c(=O)n(CC(=O)N4CCCc5ccccc54)cnc32)c1,.,.,.,.,.,.
CCC(=O)N(Cc1cc(=O)[nH]c2ccccc12)C1CCCCC1,.,.,.,.,.,.
CC(NC(=O)c1cccs1)C(c1cccs1)N1CCOCC1 (stereo not drawn),/,.,/,.,/,/
CC(C)Oc1ccc(C(=O)Nc2ccccc2N2CCCC2)cc1,.,.,.,.,.,.
Cc1ccc(NC(=O)c2ccc3c(c2)N(CC(=O)N2CCCCC2)C(=O)C(C)(C)O3)cc1,99,.,.,.,.,58
CNC(=S)N(Cc1ccc(OC)cc1)C1CC(=O)N(c2ccc(Cl)cc2)C1=O (stereo not drawn),.,.,.,.,.,62.8
Cc1ccc(NC(=O)C(C)N2C(=O)c3ccccc3C2=O)cc1 (stereo not drawn),.,.,.,.,.,.
COc1ccc(C(=O)c2ccc(N(C)C)cc2)c2ccccc12,/,.,/,.,/,/
COCCNC(=O)Cn1nc(C(F)(F)F)c(Cl)c1C,.,.,.,.,.,.
Cc1nn(Cc2ccc(Cl)cc2)c2sc(C(=O)OCC(N)=O)cc12,76,.,.,.,.,.
O=C(c1ccc(CS(=O)(=O)c2ccc(Br)cc2)o1)N1CCN(c2ccccn2)CC1,68.7,.,.,.,.,.
COc1cc(NC(=O)C2CCCN(S(=O)(=O)c3cnc[nH]3)C2)cc(OC)c1 (stereo not drawn),88.4,.,.,.,.,.
COc1ccccc1NC(=O)N1CCC(c2nc3cc(C)c(C)cc3[nH]2)CC1,/,.,/,.,/,/
Cc1cc(NC(=O)CSc2n[nH]c(CC(C)C)n2)no1,.,.,.,.,.,.
CCOC(=O)N1CCC(N2CC34C=CC(O3)C(C(=O)Nc3ccc(F)cc3)C4C2=O)CC1 (stereo not drawn),.,.,.,.,.,.
Cc1c(C(=O)NCCCN2CCCC2=O)oc2ccccc12,.,.,.,.,.,.
O=C(CSc1nc2ccccc2s1)NC1CCS(=O)(=O)C1 (stereo not drawn),.,.,.,.,.,.
O=C(O)c1ccccc1NCN1C(=O)C2CC=C(Cl)CC2C1=O (stereo not drawn),.,/,.,/,.,.
CCCC(C)C1C(C#N)=C(N)Oc2cc(C)oc(=O)c21 (stereo not drawn),/,.,/,.,/,/
O=C(CN1C(=O)COc2ccccc21)N1CCc2ccccc21,.,.,.,.,.,57
COc1cc(C(=O)NCc2ccc3c(c2)OCO3)ccc1OCc1c(C)noc1C,.,/,.,/,.,.
SMILES,CYP2C9 inh,sEH act,CYP2C9 act,sEH inh,CYP2C19 activ,CYP2C19 inh
Cn1c(Cc2ccccc2)nnc1SCC(=O)Nc1ccc2c(c1)OCCO2,74.2,.,.,.,.,74.7
O=C(COC(=O)[C@H](Cc1c[nH]c2ccccc12)NC(=O)c1ccc(Cl)cc1)Nc1ccc2c(c1)OCO2,98.5,.,.,.,.,.
CCOC(=O)c1ccc(N2C(=O)CC(N(C)CCc3ccc(OC)c(OC)c3)C2=O)cc1 (stereo not drawn),55.1,.,.,.,.,72.7
O=C(Cn1c(C(F)(F)F)nc2ccccc21)Nc1ccccc1N1CCOCC1,82,.,.,.,.,.
COc1ccc(-c2cc(C(=O)NC(C)C)no2)cc1,.,.,.,.,.,.
Cc1nnc(NC(=O)c2oc3c(ccc4ccccc43)c2C)s1,.,/,.,/,.,.
COc1cccc(Nc2ncccc2C(=O)NCc2ccccc2)c1,.,.,.,.,.,.
O=C(CNC(=O)c1ccc(Br)cc1)NCCc1nc2ccccc2[nH]1,58.0,.,.,.,.,.
O=c1c(Cl)c(NCCCO)cnn1-c1nc2ccccc2[nH]1,.,/,.,/,.,.
CCOC(=O)N1CCN(C(=O)CSc2ncnc3ccccc23)CC1,.,.,.,.,.,.
Cn1c(CO)cnc1SCc1ccc(Cl)cc1,.,.,.,.,.,84
Cc1ccc(NC(=O)CS(=O)(=O)c2c[nH]c3ccccc23)c(C)c1,.,/,.,/,.,75
COn1cnnc1-c1ccccc1,.,/,.,/,.,.
CSc1cccc(NS(=O)(=O)c2cccc3nsnc23)c1,64,/,.,/,.,58
COc1cc(-c2nc(-c3ccc4c(c3)-c3ccccc3S4(=O)=O)c(-c3ccccc3)[nH]2)cc(OC)c1O,78.5,.,.,.,.,79.4
O=C(Nc1ccc(N2CCN(C(=O)c3ccco3)CC2)cc1)C(c1ccccc1)c1ccccc1,61,.,.,.,.,86
Cn1c(SCc2nnc(-c3ccccc3Br)o2)nc2sc3c(c2c1=O)CCC3,94,/,.,/,.,77
O=C(CSCc1ccccc1)N1CCN(c2ccc(F)cc2)CC1,.,.,.,.,.,.
O=C(CSc1nnc(Cc2cccs2)n1-c1ccccc1)Nc1ccc2c(c1)OCCO2,89.0,.,.,.,.,84.9
COC(=O)c1ccc(C(=O)OC)nc1,.,.,.,.,.,.
CSc1nc(C)cc(-n2ccc(=O)[nH]c2=O)n1,.,/,.,/,.,.
COC(=O)CSc1nnc(-c2ccc(S(=O)(=O)NCc3ccccc3Cl)cc2)o1,.,.,.,.,.,.
CC(CCc1ccccc1)NC(=O)c1cc2sccc2n1C (stereo not drawn),.,/,.,/,.,.
Cc1ccccc1OCC(O)Cn1c(=N)n(CCN2CCOCC2)c2ccccc21 (stereo not drawn),57.2,.,.,.,.,.
COC(=O)CCN1CCC(C(N)=O)CC1,.,.,.,.,.,.
SMILES,CYP2C9 inh,sEH act,CYP2C9 act,sEH inh,CYP2C19 activ,CYP2C19 inh
Cc1ccc(/C=N\NC(=O)c2csnn2)cc1,.,.,.,.,.,.
O=C(Nc1ncccc1Cl)C(Sc1ccccc1)c1ccccc1 (stereo not drawn),55,.,.,.,.,58
O=C(Nc1ccc(S(=O)(=O)N2CCCC2)cc1)N1c2ccccc2Sc2ccccc21,74,.,.,.,.,.
CCOc1ccccc1N1C(=O)c2ccc(C(=O)Nc3cccnc3)cc2C1=O,65,.,.,.,.,57
Cc1nc2ncnn2c(C)c1CCC(=O)Nc1csc(N)n1,/,.,/,.,/,/
Cc1ccccc1NC(=O)NCCc1nc2ccccc2[nH]1,.,.,.,.,.,60.5
